# Values joined by “and” are separate entries in the source; they are usually repeats but may differ in a detail not shown here. Equal entries are not always repeated. In all, about 18,000 compounds went through this assay and about 1,200 (6.7%) were called active. Inconclusive results (about 16%) are left out. Calls come from the whole dose curve; tested in HEK293 cells. Shown is part of a subset that was picked to be rich in actives. Entries that show only a call come without a potency. Where a structure was tested more than once in an assay, its records may differ in their call.
# Experiment: qHTS for Inhibitors of binding or entry into cells for Marburg Virus
# Settings: Marburg virus pseudotype entry/binding inhibition, cell-based; series mostly up to 49.2 µM
# Potency is the fitted concentration of half-maximal effect.
SMILES,"activity change, negative = inhibition",Potency
COc1ccc(-c2nc(-c3ccccc3)oc2Nc2ccc3ccccc3c2)cc1,inactive,
COCCNc1ncnc2ccc(-c3ccccc3CN(C)C)cc12,inactive,
COc1cccc([C@@H]2Oc3ccc(OC)cc3C(=O)[C@@H]2OC(=O)Nc2cc(OC)c(OC)c(OC)c2)c1,12.9% [at 8.59 µM] (inactive),
COC(=O)C(C(=O)OC)[C@@H](NC=O)c1ccccc1,inactive,
CCCCCC(=O)N1C[C@@H](O)[C@H](n2cc(C3CC3)nn2)C[C@H]1c1ccc(OC)cc1,inactive,
O=C1C=C(c2ccccc2)CCC1,inactive,
C[C@@H]1C[C@H]2CC[C@H](O2)[C@H](C)C(=O)O[C@@H](C)C[C@@H]2CC[C@@H](O2)[C@@H](C)C(=O)O[C@H](C)C[C@H]2CC[C@H](O2)[C@H](C)C(=O)O[C@@H](C)C[C@@H]2CC[C@@H](O2)[C@@H](C)C(=O)O1,,631 nM (active)
COc1ccccc1CNc1ncnc2ccc(-c3c(C)noc3C)cc12,inactive,
O=C1CCC[C@@H]2CC(N3CCCCC3)C[C@@H]3CCN1[C@H]23 (stereo partly drawn),inactive,
O=C(O)CCCc1ccccc1,inactive,
COc1ccc(-c2nc3c(c4c2C[C@H](c2ccccc2)OC4)CN(C(=O)c2cccnc2)CC3)c(C)c1,29.8% [at 8.59 µM] (inactive),
CCCCC/C=C\CC1OC1CCCCCCCC(=O)O (stereo not drawn),inactive,
C#CCNc1ccc2c(c1)OC[C@@H](C)NS2(=O)=O,inactive,
COc1cc(Nc2nccc(-c3cnn4ncccc34)n2)cc(OC)c1,,3530 nM (active)
COc1ccc2c(c1)O[C@@H](c1ccc3c(c1)OCO3)[C@H](OC(=O)NCc1ccco1)C2=O,inactive,
O=C(OCCN1CCOCC1)C1(c2ccccc2)CCCCC1,,inactive and 31.6 µM (active)
FC(F)(F)c1ccc(-c2nn3ncccc3c2-c2ccnc(Nc3ccc4c(c3)OCCO4)n2)cc1,inactive,
O=c1cc(-c2ccc(O)cc2)oc2c(-c3cc(-c4cc(=O)c5c(O)cc(O)cc5o4)ccc3O)c(O)ccc12,inactive,
COC(=O)CCCC1=CC2=C(c3ccccc3)C(=O)C(C)(OC(=O)C3CCCC3)C(=O)C2=CN1c1ccc(OC)cc1 (stereo not drawn),-5.26% [at 8.59 µM] (inactive),
COc1ccc2c(c1)O[C@@H](c1ccc3c(c1)OCO3)[C@H](OC(=O)NCCc1ccc(OC)c(OC)c1)C2=O,inactive,
CCCCC/C=C\C[C@H](O)/C=C/C=C/C=C/[C@@H](O)CCCC(=O)O,inactive,
CC[C@H](C)[C@H](NC(=O)[C@H](Cc1ccc(O)cc1)NC(=O)[C@@H](NC(=O)[C@H](CCCN=C(N)N)NC(=O)[C@@H](N)CC(=O)O)C(C)C)C(=O)N[C@@H](Cc1cnc[nH]1)C(=O)N1CCC[C@H]1C(=O)N[C@@H](Cc1ccccc1)C(=O)O,inactive,
C=CCOC(=O)NC(c1ccc(F)c(F)c1)C(C(=O)COC)C(=O)OC (stereo not drawn),inactive,

# Reference: PubChem BioAssay AID720532 (National Center for Advancing Translational Sciences (NCATS), 2013)
